High-throughput results from PubChem BioAssay.
KCNQ2 inh – KCNQ2 (rat) channel inhibition; CHO-K1 KCNQ2, FluxOR thallium flux, 20 min; hits give low values; B-score at 10 µM; 310,000 tested, 1.1% active;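 active = fluorescence ratio B-score at most minus 3 library SDs, with starting brightness B-score within 2 library SDs, cut at about -5.5 in these data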
Target sequence (O88943 whole entry, looked up): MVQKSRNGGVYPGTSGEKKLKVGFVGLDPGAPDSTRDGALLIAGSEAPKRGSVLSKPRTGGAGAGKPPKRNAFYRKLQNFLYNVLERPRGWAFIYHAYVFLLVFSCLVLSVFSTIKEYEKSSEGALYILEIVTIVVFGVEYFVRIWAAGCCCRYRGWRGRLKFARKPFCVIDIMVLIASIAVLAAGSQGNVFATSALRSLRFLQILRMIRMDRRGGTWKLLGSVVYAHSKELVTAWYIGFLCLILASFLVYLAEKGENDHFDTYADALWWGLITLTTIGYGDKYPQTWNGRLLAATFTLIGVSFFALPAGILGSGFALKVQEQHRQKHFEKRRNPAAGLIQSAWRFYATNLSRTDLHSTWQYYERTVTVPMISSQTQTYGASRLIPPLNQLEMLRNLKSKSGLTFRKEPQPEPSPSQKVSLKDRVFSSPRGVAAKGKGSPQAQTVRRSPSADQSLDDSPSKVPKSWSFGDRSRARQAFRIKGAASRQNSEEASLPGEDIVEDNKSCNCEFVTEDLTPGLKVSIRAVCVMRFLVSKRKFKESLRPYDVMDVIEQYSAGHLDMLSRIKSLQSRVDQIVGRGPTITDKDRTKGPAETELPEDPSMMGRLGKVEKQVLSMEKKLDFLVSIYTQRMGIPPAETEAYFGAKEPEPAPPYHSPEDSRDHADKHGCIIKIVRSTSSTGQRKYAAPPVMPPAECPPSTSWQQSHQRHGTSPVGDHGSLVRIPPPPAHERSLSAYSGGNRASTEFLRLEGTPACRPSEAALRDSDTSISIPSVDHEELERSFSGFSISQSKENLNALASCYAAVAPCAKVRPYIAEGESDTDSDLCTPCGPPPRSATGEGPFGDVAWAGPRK
KCNQ2 pot – KCNQ2 (rat) channel potentiation; CHO-K1 KCNQ2, FluxOR thallium flux fluorescence; hits give high values; B-score at 10 µM; 310,000 tested, 0.54% active;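 active = fluorescence ratio B-score at least 3 SD of library B-scores, with initial fluorescence B-score within 3 of them, cut at about 5.3 in these data; same plate scores as AID 2156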;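 also: B-score of peak minus minimum over baseline fluorescence ratio after K+ and Tl+ stimulus; positive B-score means potentiation of KCNQ2 with more thallium influx and brighter signal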
KCNQ2 block conf – rat KCNQ2 channel inhibition, confirmatory screen | shares compounds with KCNQ2 inh | KCNQ2-expressing cells, thallium flux; hits give low values | activity change, negative = inhibition, % at 10 µM | 1,000 tested, 57% active | AID 493025;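 also: 0% = vehicle wells and values are ratio percent relative to vehicle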
KCNQ1 spec – human KCNQ1 activity in KCNQ2 inhibitor specificity screen. shares compounds with KCNQ2 inh. KCNQ1-expressing cells, FluxOR thallium flux fluorescence; hits give low values. activity change, negative = inhibition, % at 10 µM. 1,000 tested, 15% active. AID 493026;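 active = activity change at least 3 SD of negative controls below their mean in both duplicate wells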;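 also: CHO cells stably transfected with KCNQ1 and depolarized by potassium stimulus; peak minus minimum fluorescence over baseline after thallium addition; 0% = vehicle negative control and -100% = blank without thallium stimulus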
CHO parental ctr – counter-screen for KCNQ2 inhibitors: effect in parental CHO cells; shares compounds with KCNQ2 inh; thallium flux counter-screen; hits give low values; activity change, % at 10 µM; 1,000 tested, 14% active; AID 493029;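 also: 0% = vehicle negative controls with stimulus buffer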
KCNQ2 inh confirm – rat KCNQ2 inhibition confirmed by electrophysiology | shares compounds with KCNQ2 inh | KCNQ2-expressing cells, automated patch clamp current | calls only at 10 µM | 550 tested, 49% active
Numbers without * were called inactive; i = inactive; · = no result shown; + = active, no number. Compounds with a hit are over-represented: about 1.6% of the library has one in this group of screens. Unless noted, no rule for the calls is given here.

SMILES | KCNQ2 inh | KCNQ2 pot | KCNQ2 block conf | KCNQ1 spec | CHO parental ctr | others
CCOC(=O)C1(P(=O)(c2ccc(Cl)cc2)c2ccc(Cl)cc2)CCC1 | -7.24* | -7.24 | -29.0%* | i | i | KCNQ2 inh confirm=+
COc1ccc(N2Cc3ccccc3/C2=N\C(=O)Nc2ccccc2)cc1 | -7.11* | -7.11 | -27.5%* | i | i | KCNQ2 inh confirm=+
COc1cccc(C(=O)Nc2cccc3ccccc23)c1 | i | · | · | · | ·
CCOCCCNc1ncnc2c1[nH]c1ccccc12 | i | 1.49 | · | · | ·
Cc1ccc(OCC(=O)N/N=C\c2cccn2C)c([N+](=O)[O-])c1 | i | · | · | · | ·
Cc1nc2cc(Cl)ccc2c(=O)n1Cc1ccncc1 | i | 0.56 | · | · | ·
CCN(CC1CCCN(CCc2cccc(F)c2)C1)C(=O)c1cc2ccccc2o1 (centres undefined) | i | · | · | · | ·
CC1CN(S(=O)(=O)c2cc(C(=O)N(CCc3ccccc3)Cc3ccccc3)ccc2Cl)CC(C)O1 (centres undefined) | -7.18* | -7.18 | i | i | i
C=CCn1c(=S)[nH]c2cc(-c3ccccc3)sc2c1=O | i | 2.81 | · | · | ·
CC(C)(C)n1nnnc1C(c1ccccn1)N(Cc1ccccc1)Cc1ccc(Cl)cc1 (centres undefined) | -7.73* | -7.73 | -27.5%* | i | i | KCNQ2 inh confirm=i
Oc1c(Cl)cc(Cl)cc1CNc1ccccn1 | i | · | · | · | ·
CCCCN(C(=S)NC(=O)c1cc(OC)c(OC)c(OC)c1)c1c(N)n(Cc2ccccc2)c(=O)[nH]c1=O | i | · | · | · | ·
O=C(OCC1OC(n2ncc(=O)[nH]c2=O)C(OC(=O)c2ccccc2)C1OC(=O)c1ccccc1)c1ccccc1 (centres undefined) | -11.1* | -11.1 | -22.5%* | i | i | KCNQ2 inh confirm=i
Cc1ccc(S(=O)(=O)c2ccc(C)cc2)cc1 | i | 0.96 | · | · | ·
O=C(NC(=S)NCc1ccccc1)c1ccccc1[N+](=O)[O-] | i | 1.14 | · | · | ·
c1ccc(-c2nc(-c3nccc4ccccc34)oc2-c2ccccc2)cc1 | -8.61* | -8.61 | i | i | i
CCOC(=O)c1cc2c(s1)-c1c(C)cccc1OC2 | i | · | · | · | ·
Cc1ccc(-c2nc3c4ccccc4ccn3c2CN2CCCCC2)cc1 | i | · | · | · | ·
c1ccc(CN(Cc2cccs2)C(c2cccs2)c2nnnn2C2CCCC2)cc1 (centres undefined) | -8.19* | -8.19 | i | i | i
Brc1cccc(CNc2nc3ccccc3n2CCN2CCCCC2)c1 | i | · | · | · | ·
CNC(=O)Cn1nc(-c2ccc(C)c(S(=O)(=O)N(C)C)c2)c2ccccc2c1=O | i | 1.13 | · | · | ·
COCC(C)n1c(SCc2ccc(OC)c(F)c2)nc2ccccc2c1=O (centres undefined) | i | · | · | · | ·
O=C(NCCS(=O)(=O)N1CCN(c2ccc(F)cc2)CC1)C12CC3CC(CC(C3)C1)C2 | i | · | · | · | ·
C=CCn1c(=O)c2c(nc3n2CCCN3CCc2ccc(OC)c(OC)c2)n(C)c1=O | i | · | · | · | ·
O=C(Nc1ccccc1N1CCOCC1)c1cc(-c2ccncc2)nc2ccccc12 | -7.24* | -7.24 | -50.0%* | -45.0%* | -38.0%* | KCNQ2 inh confirm=+
SMILES | KCNQ2 inh | KCNQ2 pot | KCNQ2 block conf | KCNQ1 spec | CHO parental ctr | others
Cc1sc(NC(=O)CCl)c(C(=O)c2ccccc2)c1C | i | 0.96 | · | · | ·
Oc1oc(-c2ccccc2)nc1C=Nc1cccc2ccccc12 | -8.69* | -8.69 | i | i | i
O=C1C=CC(=O)N1Cc1ccccc1 | i | · | · | · | ·
CCn1c(N)c(C(=O)NC)sc1=S | i | 1.39 | · | · | ·
COc1ccccc1CNC(=O)COC(=O)c1ccc(C)c(S(=O)(=O)N2CCCCC2)c1 | -8.44* | -8.44 | -36.0%* | -39.0%* | -25.5%* | KCNQ2 inh confirm=+
CCOC(=O)c1cnc2cc(F)c(F)cc2c1N1CCN(C)CC1 | i | 0.13 | · | · | ·
Cc1cccc(C)c1OCC(O)CN(Cc1ccccc1O)C1CCCCC1 (centres undefined) | -8.39* | -8.39 | -41.0%* | -43.0%* | -35.5%* | KCNQ2 inh confirm=+
O=C(c1cc(-c2ccccc2)nc2ccccc12)N1CCc2ccccc2C1 | -7.82* | -7.82 | -28.5%* | i | i | KCNQ2 inh confirm=+
CC1(C)CC(NC(=O)C(Cl)(Cl)Cl)CC(C)(C)N1 | i | · | · | · | ·
CC(C)(C)c1cc(C(c2cccnc2)N2CCN(CCO)CC2)cc(C(C)(C)C)c1O (centres undefined) | -9.15* | -9.15 | -26.0%* | i | i | KCNQ2 inh confirm=i
O=[N+]([O-])c1cc(F)c2cccnc2c1O | i | 3.61 | · | · | ·
